Assay results taken from PubChem BioAssay (Tox21).
Inconclusive results are not listed. Calls of active or inactive are those of the source. Calls come from the whole dose curve; as a rule, active = well fitted cell-killing curve with a large enough effect in the repeat runs; inconclusive = weak or mixed curves, or effect the other way; inactive = no such curve, though single readings can be large or run the other way.

Experiment: qHTS assay to identify small molecule agonists of the vitamin D receptor (VDR) signaling pathway - cell viability counter screen (AID 743224); note: nearly all actives have a fitted effect of over 50% in size
Conditions: VDR-bla HEK293T viability, CellTiter-Glo luminescence, 16 h; series mostly up to 62.6 µM
Source text: U.S. Tox21 Program National Center for Advancing Translational Sciences [NCATS] NIH Chemical Genomics Center [NCGC] U.S. Environmental Protection Agency [EPA] National Institutes of Environmental Health Sciences [NIEHS] National Toxicology Program [NTP] U.S. Food and Drug Administration [FDA] Tox21 Assay Overview: The vitamin D receptor (VDR), a member of nuclear hormone receptor superfamily, plays a critical role in calcium homeostasis and bone metabolism. It is also involved in cell differentiation and growth, and thrombogenicity. […] The cytotoxicity of the Tox21 compound library against the VDR-bla cell line was tested in parallel by measuring the cell viability using CellTiter-Glo assay (Promega, Madison, WI) in the same wells.
Tox21 Assay Protocol Summary: VDR-bla cells were dispensed at 2,000 cells/6 uL/well into black wall/clear-bottom 1536-well plates using a Multidrop Combi (Thermo Fisher Scientific, Waltham, MA) dispenser. After the assay plates were incubated at a 37C and 5% CO2 for 4 h, 23 nL of compounds dissolved in DMSO, positive controls or DMSO only was transferred to the assay plate by a Pintool station (Kalypsys, San Diego, CA). The plates were incubated at 37C and 5% CO2 for 16 h. After 1 uL of LiveBLAzerTM B/G FRET substrate was added using a Bioraptr Flying Reagent Dispenser (FRD) workstation (Beckman Coulter, Indianapolis, IN, USA), the plates were incubated at room temperature for 2 h, and fluorescence intensity was measured by an Envision plate reader (PerkinElmer, Shelton, CT). For cell viability readout that measures cytotoxicity, 3 ul/well of CellTiter-Glo reagent was added into the assay plates using a FRD. After 30 min incubation at room temperature, the luminescence intensity in the plates was measured using a ViewLux (PerkinElmer) plate reader.

Row | Compound | outcome
1 | CC(=O)OCc1ccco1 | inactive
2 | CN(C)c1ccc(O)c2c1C[C@H]1C[C@H]3[C@H](N(C)C)C(=O)C(C(N)=O)=C(O)[C@@]3(O)C(=O)C1=C2O | inactive
3 | CCOCC(=O)O | inactive
4 | C[C@]12CCC(=O)C=C1CC[C@@H]1[C@@H]2[C@@H](O)C[C@@]2(C)[C@H]1CC[C@]2(O)C(=O)CO | inactive
5 | O=C1CCCC1 | inactive
6 | NCCNCCN | inactive
7 | O=C(OCC1CCC2OC2C1)C1CCC2OC2C1 (stereo not given) | inactive
8 | O=C(O)c1cc2ccccc2cc1O | inactive
9 | COC(=O)CCCC(=O)OC | inactive
10 | CCNc1ccccc1 | inactive
11 | CC(C)OC(=O)COc1ccc(Cl)cc1Cl | inactive
12 | CC(C)(C)c1cc(Cc2cc(C(C)(C)C)c(O)c(C(C)(C)C)c2)cc(C(C)(C)C)c1O | inactive
13 | CC(=O)Oc1ccc(C)cc1 | inactive
14 | CC(C)OP(=O)(CP(=O)(OC(C)C)OC(C)C)OC(C)C | inactive
15 | O=C(O)Cn1c(=O)n(Cc2ccc(Br)cc2F)c(=O)c2ccc(Cl)cc21 | inactive
16 | CCCCCCCO | inactive
17 | COCCOC(=O)c1ccccc1C(=O)OCCOC | inactive
18 | Cc1ccc(S(=O)(=O)N=C=O)cc1 | inactive
19 | OCc1cccc(Oc2ccccc2)c1 | inactive
20 | OCc1ccccc1 | inactive

Row | Compound | outcome
21 | C[Si]1(C)O[Si](C)(C)O[Si](C)(C)O[Si](C)(C)O1 | inactive
22 | NC(=S)NNC(N)=S | inactive
23 | C=CC[N+](C)(C)CC=C | inactive
24 | N[C@H](Cc1c[nH]c2ccccc12)C(=O)O | inactive
25 | CC(CCO)CC(C)(C)C (stereo not given) | inactive
26 | COc1ccccc1OCC(O)CO (stereo not given) | inactive
27 | CCO[Si](CCC#N)(OCC)OCC | inactive
28 | COc1ccc([N+](=O)[O-])cc1N | inactive
29 | CNC(=S)N(C)C | inactive
30 | CC1(C)NC(=O)NC1=O | inactive
31 | CC(=O)CCC=C(C)C | inactive
32 | CC(C)c1cccc(C(C)C)c1 | inactive
33 | CCOC(=O)n1ccn(C)c1=S | inactive
34 | CCCCCC(=O)O | inactive
35 | CCNc1cccc(C)c1 | inactive
36 | O=C(O)CCCCCCCCC(=O)O | inactive
37 | N#Cc1ccccc1 | inactive
38 | CCCCC(C=O)CC (stereo not given) | inactive
39 | CC(=O)OCCOC(C)=O | inactive
40 | CC(=O)OC1CC(C)OC(C)O1 (stereo not given) | inactive
